Test results reported in PubChem BioAssay AID588726 (The Scripps Research Institute Molecular Screening Center, 2011).
Out of some 360,000 compounds screened, about 8,200 (2.3%) were called active. This is one part of a sample in which actives are shown more often than they occur. Rule as the data show it: active = inhibition above about 27%; inactive = the rest.

target: Fructose-bisphosphate aldolase (Mycobacterium tuberculosis (strain ATCC 25618 / H37Rv)) (UniProt P9WQA3); experiment: M. tuberculosis aldolase activity blockers – biochemical, fluorescence, strain H37Rv, primary screen (AID 588726);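 also: 0% = vehicle and 100% = reference inhibitor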; conditions: purified M. tuberculosis FBA, fluorescence read-out, at 1 µM, hits give high values
Sequence (P9WQA3 whole entry, looked up): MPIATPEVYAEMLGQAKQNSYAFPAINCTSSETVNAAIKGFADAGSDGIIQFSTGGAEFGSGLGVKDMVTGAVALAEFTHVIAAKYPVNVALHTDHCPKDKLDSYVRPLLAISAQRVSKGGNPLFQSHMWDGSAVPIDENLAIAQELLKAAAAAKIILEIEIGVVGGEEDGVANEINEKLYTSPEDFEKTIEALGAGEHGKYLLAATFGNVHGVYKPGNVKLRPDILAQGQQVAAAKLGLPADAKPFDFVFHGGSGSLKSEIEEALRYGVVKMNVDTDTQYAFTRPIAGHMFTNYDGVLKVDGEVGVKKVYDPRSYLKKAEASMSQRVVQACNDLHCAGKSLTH

Row | Structure (SMILES) | inhibition
1 | CCCSc1nc(NCc2ccco2)c2c3c(sc2n1)COC(C)(CC)C3 (stereo not given) | 2.94% (inactive)
2 | Cc1ccccc1OCC(=O)NNC(=O)c1ccc(-n2cncn2)c([N+](=O)[O-])c1 | -1.97% (inactive)
3 | CCCCCn1c(=O)[nH]c2cc(C(=O)NCCCN3CCCCC3C)ccc2c1=O (stereo not given) | 114% (active)
4 | CCOC(=O)C1CCN(C(=O)C2CCCN(S(=O)(=O)c3ccc(OC)c(Cl)c3)C2)CC1 (stereo not given) | 13.8% (inactive)
5 | CCN(CC)c1ccc(NC(=O)C2CCC(CNc3c(N4CCCC4)c(=O)c3=O)CC2)c(C)c1 (stereo not given) | -0.83% (inactive)
6 | COC(=O)C1=C(N)Oc2cc(C)[nH]c(=O)c2C1c1ccc(Cl)cc1 (stereo not given) | -1.06% (inactive)
7 | CC1CCN(S(=O)(=O)c2ccc3c(c2)n(C)c(=O)n3C)CC1 | -1.94% (inactive)
8 | CCN(C(=O)C1CCCN(c2nc(-c3ccc(OC)cc3)no2)C1)c1ccc(OC)cc1 (stereo not given) | -2.44% (inactive)
9 | CC(C)(C)OC(=O)NC(Cc1ccccc1)C(=O)NC(CSC1CCCCO1)C(=O)NN (stereo not given) | -0.07% (inactive)
10 | Cc1cc(C)cc(NC(=O)N2CCC(NC(=O)c3ccc(F)cc3)CC2)c1 | -6.06% (inactive)
11 | CCOc1ccc(CCNC(=O)COC(=O)c2c(OC)cccc2OC)cc1OCC | -0.8% (inactive)
12 | CCCOc1ccc(-c2c(C(=O)N/N=C/c3ccco3)nnn2-c2nonc2N)cc1 | 4.8% (inactive)
13 | O=C(NCCN1CCOCC1)c1ccc2c(c1)N(Cc1ccc(Cl)cc1)CCS2 | 32.2% (active)
14 | Cn1cncc1COC(=O)c1ccc(Cl)cc1 | 3.05% (inactive)
15 | COc1ccc(CCNC(=O)/C(C#N)=C2\N=C(NC(=O)c3cccs3)c3ccccc32)cc1 | -0.53% (inactive)
16 | COc1cccc(NC(=O)CN(C)C(=O)c2cc(Cl)nc3ccccc23)c1 | 2.95% (inactive)
17 | COc1ccccc1N(CC(=O)N/N=C(\C)c1ccccc1O)S(=O)(=O)c1ccc(C)cc1 | 2.36% (inactive)
18 | COc1ccc(CCNC(=O)CCCCCNC(=O)N2CCn3c2nc2ccccc23)cc1OC | -0.38% (inactive)
19 | COc1ccc(CCNC(=O)c2ccc(NC(=O)CC3SC(N4CCCCC4)=NC3=O)cc2)cc1OC (stereo not given) | 1.72% (inactive)
20 | O=C(OCCO)c1cc(Cl)c(C(=O)OCCO)cc1Cl | -2.53% (inactive)

Row | Structure (SMILES) | inhibition
21 | Cc1ccccc1C1CC(c2cccs2)=NN1S(C)(=O)=O (stereo not given) | -0.14% (inactive)
22 | Cc1cc(C)c(S(=O)(=O)c2ccccc2)c(OC(=O)c2c(F)cccc2Cl)n1 | 2.73% (inactive)
23 | CC(=O)N1CCN(C(=O)c2cc(-c3ccc(C)o3)nc3ccccc23)CC1 | 131% (active)
24 | COCCNC(=O)C1CCN(S(=O)(=O)c2ccc3c(c2)OCCO3)CC1 | -1.67% (inactive)
25 | CC(C)CNC(=O)/C=C/C(=O)O | 10.5% (inactive)
26 | CN(C)c1ccc(-c2nnc(-c3cccnc3)o2)cc1 | 14.1% (inactive)
27 | CCOC(=O)c1c(C)[nH]c(C(=O)COc2ccc3c(c2)OCO3)c1C | 6.18% (inactive)
28 | COC(=O)C1=C(C)N(Cc2ccccc2)C(=NCCCOC(C)C)N[C@H]1c1ccccc1 | -0.81% (inactive)
29 | Cc1nn2c(=O)cc(COC(=O)c3ccc(NC(=O)C(C)(C)C)cc3)nc2s1 | -0.5% (inactive)
30 | Cc1cc(C)c2c(c1)NP(=S)(c1ccccc1)N2 (stereo not given) | 34.4% (active)
31 | COc1ccccc1C(=O)Nc1ccc(OCC(=O)N2CCCCC2)cc1 | 42.3% (active)
32 | CSCC[C@H](NC(=O)N1CCn2c1nc1ccccc12)C(=O)NC1CCCCC1 | -1.03% (inactive)
33 | CC(Nc1nc(N2CCOCC2)nc2ccccc12)c1ccccc1 (stereo not given) | 50.4% (active)
34 | CN1CCc2c(sc3c2c(NCc2ccco2)nc2nnnn23)C1 | 37.5% (active)
35 | CNC(=O)c1ccc(CN(C)C(=O)c2cc(C3CC3)nc3c2cnn3C(C)C)cc1 | -0.03% (inactive)
36 | CCCS(=O)(=O)Nc1ccc(-c2cn3c(n2)SCC3)cc1 | 0.71% (inactive)
37 | O=C(CCc1ccccc1)Nc1cccc(-c2nnc(-c3ccco3)o2)c1 | 26.9% (active)
38 | CCCn1nc(NS(=O)(=O)c2ccccc2)c2cc3cc(C)ccc3nc21 | -1.36% (inactive)
39 | Cc1c(C)c2ccc(OCC(=O)N3CCN(c4cccc(Cl)c4)CC3)cc2oc1=O | 6.95% (inactive)
40 | CCCc1cc(C(=O)N2CCCC(CO)(CCCc3ccccc3)C2)n(C)n1 (stereo not given) | -1.51% (inactive)

Row | Structure (SMILES) | inhibition
41 | O=C(NCc1cccnc1)Nc1cccc(NC(=O)NCc2cccnc2)c1F | 2.23% (inactive)
42 | COc1cccc(CNC(=O)C(=O)NCCC2CCCCN2S(=O)(=O)c2ccc(C)cc2)c1 (stereo not given) | 1.18% (inactive)
43 | Nn1c(SCC(=O)NC2CCCC2)nnc1-c1ccccc1F | -0.66% (inactive)
44 | O=C(CCN1C(=O)[C@@H]2Cc3ccccc3CN2C1=O)NCCc1ccccc1 | -6.76% (inactive)
45 | O=S1(=O)CC/C(=N\Nc2ccc(F)cc2)c2ccsc21 | 0.47% (inactive)
46 | CCOc1c2ccc(C(=O)NCc3ccc(OC(F)(F)F)cc3)cc2nn1C | 44% (active)
47 | Cc1noc(C)c1C(=O)OCC(=O)N1CCN(S(=O)(=O)c2ccc3ccccc3c2)CC1 | 3.46% (inactive)
48 | O=C(COC(=O)c1ncc(Cl)c(Cl)c1Cl)NCc1ccccc1 | 3.15% (inactive)
49 | CC(C)c1nc(N2CCOCC2)c(C#N)c2c1COC(C)(C)C2 | 48.2% (active)
50 | CCN(C(=O)Cc1c(C(=O)O)n(CC)c2ccccc12)c1ccccc1C | 0.97% (inactive)
51 | O=c1c2c(nc3cc(-c4cccc(Cl)c4)[nH]n13)CCCC2 | 3.87% (inactive)
52 | N#Cc1c(-c2ccccc2)c(-c2ccccc2)n[nH]c1=O | -6.25% (inactive)
53 | Cn1ncc2c(N3CCCCC3)nc(NCCCO)nc21 | -2.65% (inactive)
54 | Fc1ccccc1CNC(=S)Nc1ccc(Cl)cc1 | 0.3% (inactive)
55 | CCOC(=O)[C@@H]1[C@H]2COc3cc(OC)ccc3[C@H]2N2C(=O)N(c3ccc(F)cc3)C(=O)[C@]12C | 0.06% (inactive)
56 | CCOC(=O)c1c(C)c(C(=O)NCCc2ccc(S(N)(=O)=O)cc2)c(C)n1CC | -2.42% (inactive)
57 | CCN1CCN(C(=O)CN(C)S(=O)(=O)c2ccc(OC)cc2)CC1 | -1.71% (inactive)
58 | COc1ccc(NC(=O)/C(N=Nc2cccc(S(=O)(=O)Nc3ccc(SC(F)F)cc3)c2)=C(\C)O)cc1 | -0.31% (inactive)
59 | O=C1OCCN1C(=O)[C@H]1[C@H](c2ccc(F)cc2)C(c2ccccc2)=NN1c1ccc(Br)cc1 | 42.2% (active)
60 | COC(=O)c1ccc(NC(=O)CSc2nncn2-c2cccnc2)cc1 | 0.47% (inactive)
